FBPA Giardia inh = qHTS Assay for Inhibitors of Fructose-1,6-bisphosphate Aldolase from Giardia Lamblia; purified Giardia FBPA; Potency, µM (series often up to 59.6 µM), most hits filed as inhibitors; 0.71% of 290,000 active; further: nearly all actives have a fitted effect of over 55% in size
Target sequence (A8B2U2 whole entry, looked up): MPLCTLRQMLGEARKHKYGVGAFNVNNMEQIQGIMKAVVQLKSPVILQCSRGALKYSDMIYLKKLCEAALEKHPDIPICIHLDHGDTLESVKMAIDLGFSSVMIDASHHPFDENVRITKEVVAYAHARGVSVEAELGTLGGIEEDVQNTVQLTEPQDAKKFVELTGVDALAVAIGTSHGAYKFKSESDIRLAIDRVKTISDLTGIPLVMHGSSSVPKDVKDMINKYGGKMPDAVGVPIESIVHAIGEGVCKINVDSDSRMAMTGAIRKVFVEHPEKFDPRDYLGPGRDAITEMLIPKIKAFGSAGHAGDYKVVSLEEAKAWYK
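40 nM FBPA preincubated 10 min at RT with compound (up to 57.5 uM final), then substrate plus GAPDH/TPI/NAD/arsenate coupling and diaphorase/resazurin added. Fluorescence read after 20 min at RT, 525/598 nm.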
Shiga inhibitor = A qHTS for Small Molecule Inhibitors of Shiga Toxin; Vero cells, Shiga toxin protein synthesis inhibition reporter; inhibition, % at 38.7 µM; 9.2% of 290,000 active; AID 2315, 2010; in the data active means inhibition mostly above about 28%, no sharp cut-off; inactive means mostly below about 43%
LmPK inhibitor = qHTS Assay for Inhibitors of Leishmania Mexicana Pyruvate Kinase (LmPK) | purified LmPK, Kinase-Glo ATP luminescence, 1 h | Potency, µM (top dose mostly 57.5 µM), usual class: inhibitors | 0.37% of 290,000 active
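ATP generated from ADP (0.1 mM) and PEP (0.5 mM) by 0.1 nM LmPK over 1 h at room temperature (pH 7.2 imidazole buffer) was detected by coupled luciferase luminescence. Values were normalized to uninhibited and no-enzyme wells.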
Tb PYK inh = qHTS of Trypanosoma Brucei Inhibitors | pyruvate kinase (Trypanosoma brucei), Q57TT1 | TbPYK enzyme, Kinase-Glo Plus ATP luminescence, 45 min | Potency, µM (series often up to 76.8 µM), actives largely listed as inhibitors | 0.12% of 410,000 active | AID 624173, 2012; further: nearly all actives have a fitted effect of over 50% in size
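Luminescent Kinase-Glo Plus end-point after 45 min room-temperature reaction of T. brucei pyruvate kinase started with 130 uM ADP (final). Buffer TEA 50 mM pH 7.2 with KCl, MgCl2, BSA, Tween-20; titration-based qHTS with fitted concentration-effect curves.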
Cycloheximide cs = Cycloheximide Counterscreen for Small Molecule Inhibitors of Shiga Toxin. 12% of 300,000 active. cell reporter, cycloheximide protein synthesis inhibition counterscreen. AID 2314, 2010. max response, %; in the data active means max response mostly above about 13%, no sharp cut-off; inactive means mostly below about 14%; further: read at 38.3 µM for the half of the compounds with a filed dose
Sm TGR block = qHTS Assay for the Inhibitors of Schistosoma Mansoni Peroxiredoxins. Schistosoma mansoni thioredoxin glutathione reductase (TGR), Q962Y6. purified TGR, DTNB reduction, TNB absorbance 405 nm. Potency, µM (top dose mostly 114 µM), hits mostly inhibitors. 3% of 360,000 active. AID 485364, 2010; further: nearly all actives have a fitted effect of over 60% in size
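TGR 20 nM + NADPH 100 uM (dispensed conc.), cpd preinc 15 min RT; start with NADPH (500 uM addition) then DTNB (15 mM addition). Kinetic TNB absorbance, 405 nm filter. Four-parameter Hill fit across titration.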
Numbers stand for hits; . = inactive; ? = inconclusive; / = no result given; + = active, no number; [ ] = remark or other dose. The sample as a whole holds a higher share of hits than the screen did. Unless noted, the call rests on the fitted dose curve; in most records, active means well fitted curve in the direction sought with a large enough effect; inconclusive means small, poorly fitted or top-dose-only effect, or another doubt; inactive means no such curve, though single readings can be large; an effect the other way counts as inactive or inconclusive.

SMILES	FBPA Giardia inh	Shiga inhibitor	LmPK inhibitor	Tb PYK inh	Cycloheximide cs	Sm TGR block
Cc1ccc(CCNC(=O)C2CCN(S(=O)(=O)c3ccc4c(c3)NC(=O)C(C)S4)CC2)cc1 (configuration not stated)	.	.	.	.	.	.
O=C(NNc1nc2ccccc2s1)C1CC1	.	.	.	.	.	.
O=C(Cn1nnc(-c2ccccc2F)n1)Nc1ccc2c(c1)OCCO2	.	79	.	.	32	.
COc1ccc(-n2nc3c(c2NC(=O)C(C)Oc2ccccc2)CS(=O)C3)cc1 (configuration not stated)	/	.	.	.	.	.
COC(=O)C(C(C)=O)C1=C/C(=N\S(=O)(=O)c2ccc(C)cc2)c2ccccc2C1=O (configuration not stated)	13µM	.	?	.	.	28µM
O=C(CSc1nccn1Cc1ccc(F)cc1)Nc1ccc2c(c1)OCCO2	/	/	/	.	/	.
O=C1c2sc3nc4ccccc4n3c2C(=O)N1c1ccccc1Cl	.	116.3	.	?	20.5	?
CCCSc1ncc(Cl)c(C(=O)Nc2ccc(S(=O)(=O)N3CCCCC3C)cc2)n1 (configuration not stated)	/	/	/	.	/	?
O=C(CSc1ccc(-c2ccccn2)nn1)N1CCCC1	?	.	.	?	25	.
C/C(=N\NC(=S)Nc1ccc(C)c(C)c1)c1ccc(N2CCOCC2)cc1	.	24	.	.	23	.
O=C(N/N=C/c1ccc(Br)s1)c1ccccn1	.	84.1	.	.	47.5	.
CC1(c2ccccc2)CC(C)(C)N(C(=O)c2cccc(Cl)c2)c2ccccc21 (configuration not stated)	/	/	/	.	/	.
C/C(=N\NC(=O)CCC(=O)Nc1ccccc1)c1cccs1	.	.	.	.	.	.
CCCCC/C=C\C/C=C\C/C=C\C/C=C\CCCC(=O)O[C@@H](CO)COC(=O)CCCCCCCCCCCCCCCCC	.	/	/	/	/	/
O=S(=O)(c1ccccc1)n1c(C(O)c2ccccn2)cc2ccccc21 (configuration not stated)	.	.	.	.	.	.
Cc1ccccc1NC(=O)COc1ccc(Br)cc1C	.	54.4	.	.	41.1	.
Cc1ccccc1NC(=O)CN1C(=O)N/C(=C\c2ccccc2OCc2ccc(C(=O)O)cc2)C1=O	.	.	.	.	.	.
CCOC(=O)c1cnc2ccc(C(=O)OC)cc2c1Nc1ccccc1CC	/	/	/	.	/	.
CCOc1ccccc1NC(=O)CSc1nnc(CC)c(CC)n1	/	/	/	.[15.4 µM]	/	.
Cc1cc2nc(/C(C#N)=C/c3ccncc3)[nH]c2cc1C	.	.	.	.	.	.
COc1cccc(-c2nnc(SCc3cccnc3)o2)c1	.	98	.	.	67	.
CCC(=O)Nc1ccc2c(c1)ncn2-c1ccccc1C	.	.	.	.	.	/
CN(C(=O)c1cc2ccccc2cc1O)C1CCCCC1	/	.	.	.	21	.
COc1cccc(Nc2nc(N)nc(-c3oc4ccccc4c3C)n2)c1	.	79.1	.	.	41.5	.
Cc1cccnc1N(C(=O)Nc1ccccc1)C1=NCC(C)(C)S1	.	.	.	.	.	.
SMILES	FBPA Giardia inh	Shiga inhibitor	LmPK inhibitor	Tb PYK inh	Cycloheximide cs	Sm TGR block
O=C(NNc1nc2ccccc2s1)Nc1ccc(Cl)c(Cl)c1	.	59.6	.	.	39.7	.
Cc1ccc(-c2csc(NC(=O)c3ccno3)n2)cc1	.	.	.	.	22	.
Cc1nonc1NCn1nnc2ccccc21	.	.	.	.	.	35µM
CC(=O)Oc1cccc(Nc2ncnc3ccccc23)c1	.	/	.	.	19.2	.
CCCCC(=O)Nc1cc(-c2nc3ncccc3o2)ccc1C	.	.	.	.	.	.
O=C(Cn1nnc2ccccc21)N/N=C\c1cccs1	.	.	.	.	.	.
COc1ccc(S(=O)(=O)c2c(Nc3c(C)cccc3C)sc(C(=O)c3ccc(F)cc3)c2N)cc1	/	/	/	.	/	.
O=C(Cn1nc(Cc2cccnc2)c2ccccc2c1=O)Nc1ccc(F)c(Cl)c1	/	/	/	.	/	.
CC(C)(C)OC(=O)CN1C(=O)S/C(=C\c2ccc(-c3cccc(C(=O)O)c3)o2)C1=O	.	118	.	/	27	.
O=C(/C=C/c1ccco1)Nc1nc(-c2ccccc2)cs1	.	118	.	.	86	.
CCc1cc(CNC(=O)CCc2nnc(Cc3cccc(C)c3)o2)on1	.	70.8	.	.	.	.
O=C(/C(=C(\[O-])c1ccccc1)[n+]1ccc2ccccc2c1)c1ccccc1	?	+	.	.	25.8	.
Cc1ccccc1S(=O)(=O)Oc1ccc2ccc(O)cc2c1	.	/	.	.	32	.
Cn1nnc2cc(C(=O)N3CCC(c4ccccc4)C3)ccc21 (configuration not stated)	.	27.3	.	.	10.1	.
O=C(/C=C/c1ccc2c(c1)OCO2)NCc1ccco1	.	.	.	.	25	40µM
Cn1cc(S(=O)(=O)c2ccc(Cl)cc2)c(=O)c2cc(F)c(N3CCOCC3)cc21	/	/	/	.	/	.
Cc1cc(C2=NNC(=NC3CCCCC3)SC2)c(C)n1-c1c(C)n(C)n(-c2ccccc2)c1=O	.	.	.	.	.	.
Cc1ccc(Cn2nnc3c(=O)[nH]c(C(=O)NCc4ccco4)nc32)cc1	.	111	.	.	25	.
O=C(Nc1ccc(Br)cc1)c1ccccc1CC[N+](=O)[O-]	.	.	.	.	.	.
COc1ccc(CN(C)CC(=O)N2CCc3ccccc3C2)cc1	.	.	.	.	.	.
COc1ccccc1NC1=C(N2CCCCC2)C(=O)c2ccccc2C1=O	?	.	.	.	23.2	?
CCN(CC)CCCNC(=O)CSc1nc(-c2ccc(OC)cc2)cc(C(F)(F)F)n1	/	/	/	.	/	.
CCC(C)(C)NC(=O)CN(C(=O)CCC(=O)Nc1nccs1)c1ccc2c(c1)OCCO2	.	57.4	.	.	50.9	.
COc1ccc(-c2nsc(SCC(=O)NCC3CCCO3)n2)cc1 (configuration not stated)	.	65	.	.	32	.
COc1ccc2oc(C(=O)OCC(=O)Nc3ccccc3)c(C)c2c1	.	35	.	.	29	.
SMILES	FBPA Giardia inh	Shiga inhibitor	LmPK inhibitor	Tb PYK inh	Cycloheximide cs	Sm TGR block
CC(C)N1CCc2c(sc(NC(=O)CCc3ccccc3)c2C(N)=O)C1	.	.	.	.	.	.
C/C(O)=c1/cnc2nc3ccccc3n2c1=O	.	.	.	.	.	.
O=C(C=Cc1ccccc1)N1CCCCC1	/	/	/	.	/	/
CCOC(=O)CCn1c(=O)c2cccn2c2cccnc21	/	/	/	.	/	.
Cc1ccc(C(=O)NCc2ccco2)cc1	.	.	.	.	18	.
COc1cccc2sc3cc(C#Cc4ccccn4)ccc3c(=O)c12	/	/	/	.	/	/

Screening data deposited in PubChem BioAssay by National Center for Advancing Translational Sciences (NCATS).
